Results from PubChem BioAssay AID1159580 (chemical genetic matrix, 2015).
Among all 5,500 compounds or so, about 2,000 (36%) were called active. Roughly 18% stayed inconclusive and do not appear here. No stated cut-off is given here; in the data, active means normalized growth mostly below about 0.91 (no sharp cut-off); inconclusive means no clear call, values can overlap the other calls; inactive means mostly above about 0.92. The list shows a part of the results.

Test: chemical genetic growth profiling, strain panel (AID 1159580);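 further: tested at 20 µM; growth read once vehicle control cultures reached saturation at 30 °C; 1 = growth at the plate median or of vehicle wells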
Conditions: growth OD

Measured: normalized growth

COC1=CC(=O)C=C(OC)C1=O
inactive: S. cerevisiae deletion strains, locus YKL009W, strain mrt4, stronger effect = lower value 0.956 | S. cerevisiae deletion strains, locus YKL068W, stronger effect = lower value 0.972 | S. cerevisiae deletion strains, locus YKL085W, strain MDH1 (second series), stronger effect = lower value 0.981 | S. cerevisiae deletion strains, locus YKL085W, strain MDH1, stronger effect = lower value 0.981 | S. cerevisiae deletion strains, locus YKL160W, strain elf1, stronger effect = lower value 0.971 | S. cerevisiae deletion strains, locus YKL190W, strain CNB1, stronger effect = lower value 0.989 | S. cerevisiae deletion strains, locus YKR001C, strain vps1, stronger effect = lower value 0.995 | S. cerevisiae deletion strains, locus YKR026C, strain gcn3, stronger effect = lower value 0.995 | S. cerevisiae deletion strains, locus YKR091W, strain srl3, stronger effect = lower value 1 | S. cerevisiae deletion strains, locus YLL001W, strain dnm1, stronger effect = lower value 0.996 | S. cerevisiae deletion strains, locus YLL026W, stronger effect = lower value 0.991 | S. cerevisiae deletion strains, locus YLL041C, strain sdh2, stronger effect = lower value 1.01 | S. cerevisiae deletion strains, locus YLR027C, strain aat2, stronger effect = lower value 0.997 | S. cerevisiae deletion strains, locus YLR039C, strain RIC1, stronger effect = lower value 0.981 | S. cerevisiae deletion strains, locus YLR058C, strain SHM2, stronger effect = lower value 0.988 | S. cerevisiae deletion strains, locus YLR102C, strain apc9, stronger effect = lower value 0.982 | S. cerevisiae deletion strains, locus YLR113W, strain HOG1, stronger effect = lower value 0.998 | S. cerevisiae deletion strains, locus YLR221C, strain rsa3, stronger effect = lower value 1 | S. cerevisiae deletion strains, locus YLR258W, strain gsy2, stronger effect = lower value 0.997 | S. cerevisiae deletion strains, locus YLR262C, strain YPT6 (second series), stronger effect = lower value 0.946 | S. cerevisiae deletion strains, locus YLR262C, strain YPT6, stronger effect = lower value 0.967 | S. cerevisiae deletion strains, locus YLR268W, strain sec22, stronger effect = lower value 0.989 | S. cerevisiae deletion strains, locus YLR320W, strain mms22, stronger effect = lower value 0.955 | S. cerevisiae deletion strains, locus YLR330W, strain CHS5, stronger effect = lower value 0.997 | S. cerevisiae deletion strains, locus YLR342W, strain FKS1 (second series), stronger effect = lower value 1.02 | S. cerevisiae deletion strains, locus YLR342W, strain FKS1, stronger effect = lower value 0.976 | S. cerevisiae deletion strains, locus YLR357W, strain rsc2, stronger effect = lower value 0.99 | S. cerevisiae deletion strains, locus YLR370C, strain arc18, stronger effect = lower value 1.01 | S. cerevisiae deletion strains, locus YLR371W, strain rom2, stronger effect = lower value 0.989 | S. cerevisiae deletion strains, locus YLR384C, strain iki3, stronger effect = lower value 0.986 | S. cerevisiae deletion strains, locus YLR418C, strain cdc73, stronger effect = lower value 0.999 | S. cerevisiae deletion strains, locus YML016C, strain PPZ1, stronger effect = lower value 0.994 | S. cerevisiae deletion strains, locus YML032C, strain rad52, stronger effect = lower value 0.973 | S. cerevisiae deletion strains, locus YML120C, strain ndi1, stronger effect = lower value 1.01 | S. cerevisiae deletion strains, locus YML124C, strain tub3, stronger effect = lower value 0.987 | S. cerevisiae deletion strains, locus YMR058W, strain fet3, stronger effect = lower value 1.02 | S. cerevisiae deletion strains, locus YMR078C, strain ctf18, stronger effect = lower value 0.999 | S. cerevisiae deletion strains, locus YMR125W, strain sto1, stronger effect = lower value 1.02 | S. cerevisiae deletion strains, locus YMR129W, stronger effect = lower value 0.999 | S. cerevisiae deletion strains, locus YMR205C, strain PFK2, stronger effect = lower value 0.983 | S. cerevisiae deletion strains, locus YMR223W, strain ubp8, stronger effect = lower value 0.993 | S. cerevisiae deletion strains, locus YMR231W, strain pep5, stronger effect = lower value 1.01 | S. cerevisiae deletion strains, locus YMR307W, strain GAS1, stronger effect = lower value 1.12 | S. cerevisiae deletion strains, locus YNL067W, strain RPL9B, stronger effect = lower value 0.997 | S. cerevisiae deletion strains, locus YNL071W, strain lat1, stronger effect = lower value 0.989 | S. cerevisiae deletion strains, locus YNL183C, strain NPR1, stronger effect = lower value 0.95 | S. cerevisiae deletion strains, locus YNL209W, strain ssb2, stronger effect = lower value 0.996 | S. cerevisiae deletion strains, locus YNL233W, strain BNI4, stronger effect = lower value 1.02 | S. cerevisiae deletion strains, locus YNL248C, strain rpa49, stronger effect = lower value 1.01 | S. cerevisiae deletion strains, locus YNL250W, strain rad50, stronger effect = lower value 0.987 | S. cerevisiae deletion strains, locus YNL271C, strain bni1, stronger effect = lower value 0.99 | S. cerevisiae deletion strains, locus YNL298W, strain CLA4, stronger effect = lower value 0.999 | S. cerevisiae deletion strains, locus YNL307C, strain MCK1, stronger effect = lower value 0.992 | S. cerevisiae deletion strains, locus YNL322C, strain KRE1 (second series), stronger effect = lower value 0.996 | S. cerevisiae deletion strains, locus YNL322C, strain KRE1, stronger effect = lower value 0.993 | S. cerevisiae deletion strains, locus YNR049C, strain mso1, stronger effect = lower value 1 | S. cerevisiae deletion strains, locus YNR052C, strain pop2, stronger effect = lower value 1.01 | S. cerevisiae deletion strains, locus YOL006C, strain TOP1, stronger effect = lower value 1.17 | S. cerevisiae deletion strains, locus YOL012C, strain htz1 0.746 | S. cerevisiae deletion strains, locus YOL147C, strain pex11, stronger effect = lower value 0.988 | S. cerevisiae deletion strains, locus YOR001W, strain rrp6, stronger effect = lower value 1 | S. cerevisiae deletion strains, locus YOR061W, strain CKA2, stronger effect = lower value 0.965 | S. cerevisiae deletion strains, locus YOR069W, strain VPS5, stronger effect = lower value 0.991 | S. cerevisiae deletion strains, locus YOR070C, strain gyp1, stronger effect = lower value 0.996 | S. cerevisiae deletion strains, locus YOR080W, strain dia2, stronger effect = lower value 1.01 | S. cerevisiae deletion strains, locus YOR083W, strain WHI5, stronger effect = lower value 0.927 | S. cerevisiae deletion strains, locus YOR106W, strain vam3, stronger effect = lower value 0.97 | S. cerevisiae deletion strains, locus YOR136W, strain idh2, stronger effect = lower value 0.972 | S. cerevisiae deletion strains, locus YOR144C, strain elg1, stronger effect = lower value 0.994 | S. cerevisiae deletion strains, locus YOR184W, strain ser1, stronger effect = lower value 0.982 | S. cerevisiae deletion strains, locus YOR231W, strain MKK1, stronger effect = lower value 1.01 | S. cerevisiae deletion strains, locus YOR265W, strain rbl2, stronger effect = lower value 0.994 | S. cerevisiae deletion strains, locus YOR270C, strain vph1, stronger effect = lower value 0.94 | S. cerevisiae deletion strains, locus YOR290C, strain snf2, stronger effect = lower value 0.991 | S. cerevisiae deletion strains, locus YOR316C, strain cot1, stronger effect = lower value 0.986 | S. cerevisiae deletion strains, locus YPL051W, strain arl3, stronger effect = lower value 0.998 | S. cerevisiae deletion strains, locus YPL055C, strain LGE1, stronger effect = lower value 1.04 | S. cerevisiae deletion strains, locus YPL078C, strain atp4, stronger effect = lower value 0.962 | S. cerevisiae deletion strains, locus YPL106C, strain sse1, stronger effect = lower value 0.994 | S. cerevisiae deletion strains, locus YPL240C, strain hsp82, stronger effect = lower value 0.991 | S. cerevisiae deletion strains, locus YPL241C, strain CIN2, stronger effect = lower value 0.986 | S. cerevisiae deletion strains, locus YPL256C, strain CLN2, stronger effect = lower value 1.01 | S. cerevisiae deletion strains, locus YPR119W, strain clb2, stronger effect = lower value 0.981 | S. cerevisiae deletion strains, locus YPR141C, strain kar3, stronger effect = lower value 0.983 | S. cerevisiae deletion strains, locus YPR163C, strain tif3, stronger effect = lower value 1 | S. cerevisiae deletion strains, locus YPR167C, strain met16, stronger effect = lower value 0.976 | S. cerevisiae deletion strains, strain wtn01, stronger effect = lower value 0.981 | S. cerevisiae strains, strain wild type, stronger effect = lower value 1
